Reference: PubChem BioAssay AID488969 (Vanderbilt High Throughput Screening Facility, 2010)
In all, about 110,000 compounds were measured (“z-score”: median about -0.1, highest 2% from about 2 on). The sample holds the highest values, similar compounds and a random draw of the others, so the mix is not that of the screen. Calls of active or inactive are those of the source.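 Rule for the calls: active = z-score in the third read window above 3 or below -3; inactive = the rest.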

Biological target: Metabotropic glutamate receptor 8 (Rattus norvegicus) (UniProt P70579)
Sequence (P70579 whole entry, looked up): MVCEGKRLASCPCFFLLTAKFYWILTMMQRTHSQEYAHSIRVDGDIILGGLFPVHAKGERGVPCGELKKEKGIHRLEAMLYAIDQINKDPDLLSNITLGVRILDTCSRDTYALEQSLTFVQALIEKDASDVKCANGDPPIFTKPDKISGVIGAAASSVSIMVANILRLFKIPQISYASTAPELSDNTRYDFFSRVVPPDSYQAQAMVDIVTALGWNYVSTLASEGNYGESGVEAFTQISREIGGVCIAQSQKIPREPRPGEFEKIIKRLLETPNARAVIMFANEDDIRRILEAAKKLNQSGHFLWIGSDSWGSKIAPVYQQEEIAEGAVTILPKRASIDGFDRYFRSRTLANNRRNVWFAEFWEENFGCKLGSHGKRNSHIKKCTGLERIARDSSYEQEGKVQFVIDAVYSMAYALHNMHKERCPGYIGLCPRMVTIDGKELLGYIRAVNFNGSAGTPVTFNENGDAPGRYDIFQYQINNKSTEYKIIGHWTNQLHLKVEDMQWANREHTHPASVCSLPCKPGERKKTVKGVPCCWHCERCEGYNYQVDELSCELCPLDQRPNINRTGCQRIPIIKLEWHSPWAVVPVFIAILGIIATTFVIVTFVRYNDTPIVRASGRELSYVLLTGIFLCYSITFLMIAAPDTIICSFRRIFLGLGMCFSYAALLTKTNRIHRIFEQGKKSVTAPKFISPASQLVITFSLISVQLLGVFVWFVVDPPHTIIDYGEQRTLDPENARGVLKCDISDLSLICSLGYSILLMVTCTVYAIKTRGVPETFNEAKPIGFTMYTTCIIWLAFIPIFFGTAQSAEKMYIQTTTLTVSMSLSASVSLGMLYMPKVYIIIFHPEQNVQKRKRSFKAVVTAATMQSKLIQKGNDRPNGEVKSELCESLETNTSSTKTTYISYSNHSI
Test: mGluR8 Gi/Go-coupled signaling modulation – cell-based, rat, thallium flux, HTS, primary screen (AID 488969)
Details: HEK293 rat mGluR8, GIRK (G protein-gated inwardly rectifying potassium channel) thallium flux, FluoZin2; at 10 µM; stronger effect = higher value; submaximal glutamate (EC20) added with thallium

SMILES | z-score
COc1ccccc1NC(=O)N(Cc1ccco1)Cc1cc2ccc(C)c(C)c2[nH]c1=O | -1.77
CCC1(C)Cc2nc3[nH]c(=S)n(-c4ccccc4)c(=O)c3cc2CO1 (configuration not stated) | -0.0711
O=C(NCC(=O)N(Cc1ccccc1)C(C(=O)NC1CCCC1)c1cccnc1)c1ccco1 (configuration not stated) | -0.0981
OCCCc1nc2n(n1)C(c1ccccc1Cl)C=C(c1cccs1)N2 (configuration not stated) | -1.48
CCCCCNc1nc(NCCCO)c(C#N)c2c1CN(C)CC2 | -0.528
CCOP(=O)(O)c1ccccc1OCCCCCOc1ccccc1P(=O)(O)OCC | -0.285
CC(C)NC(=O)/C(=C/c1ccco1)c1ccccc1 | 2.43
CN(C)CCSc1nc(-c2ccccc2)nc2c1COC(C)(C)C2 | -0.143
CCNc1ccc(S(=O)(=O)N(C)C)cc1NCC(=O)Nc1ccc(F)c(Cl)c1 | 0.204
CC1CC(C)CN(CCCNC(=O)CCNC(=O)Cn2ccc3ccccc3c2=O)C1 (configuration not stated) | -1.48
Cc1cc(C)cc(SCc2noc(C(=O)NCC3CCCO3)c2C(=O)O)c1 (configuration not stated) | -0.238
O=Cc1cn(CC(=O)N2CCOCC2)c2ccccc12 | -0.773
c1ccc2c(NC3CCCC3)nnc(NC3CCCC3)c2c1 | 3.18 (active)
COc1ccc(OC)c(Nc2ccc(Nc3cc(OC)ccc3OC)nn2)c1 | -0.125
CCOC(=O)c1c(C)n(-c2ccc(C)cc2)c2c(CC(C)=O)c(Br)c(OC)c(O)c12 | -0.0818
COc1cc2c(cc1OC)C(COc1ccc3c(C)cc(=O)oc3c1)N(C(=O)c1ccco1)CC2 (configuration not stated) | 0.044
O=C(COc1ccc(Cl)cc1Cl)NC(=O)N1CCCCC1 | 1.09
O=C(CN1C2=NCCCN2c2ccccc21)c1ccc(Cl)cc1Cl | 0.287
C=CCC(NCc1ccccc1)c1ccc(C)o1 (configuration not stated) | 0.143
O=C(NC(=S)N1CCN(c2ccc([N+](=O)[O-])cc2)CC1)c1ccc(F)cc1 | 9.01 (active)
COc1cccc(NC(=O)CN(c2cccc(F)c2)S(C)(=O)=O)c1 | -0.058
O=C(CSCc1ccc(Br)cc1)N=Nc1c(O)[nH]c2ccccc12 | 2.84
CC(C)COP(=O)(c1ccc(N(C)C)cc1)C(O)c1ccncc1 (configuration not stated) | -0.817
CCOC(=O)CN(C(=O)c1ccccc1)c1ccccc1C | -0.114
CCOc1ccccc1CN(Cc1ccco1)S(=O)(=O)c1ccc(-n2cnnn2)c(OC)c1 | 0.115
CC1=CC(=O)C=C(C)C1=NOS(=O)(=O)c1ccccc1 | 0.257

SMILES | z-score
Cc1cc2nc(C)n(CCCNC(=O)Nc3cccc4ccccc34)c2cc1C | -0.0533
Cc1cc(C)nc(/N=C(\N)Nc2cccc([N+](=O)[O-])c2)n1 | -1.04
CC(=O)c1ccc(N2CCCC2)c(F)c1 | 2.4
CN1CCN(Cc2cc(=O)oc3cc4c(cc23)CCC4)CC1 | 0.745
COc1ccc(NC(=O)Nc2cc(C)ccc2F)cc1 | 0.0419
Cc1cc(S(=O)(=O)NCC(=O)O)ccc1F | 0.254
COc1ccc(CCNC(=O)c2ccc(-c3ccc([N+](=O)[O-])cc3)o2)cc1OC | -0.544
O=C(Nc1ccccc1)c1ccccc1NS(=O)(=O)c1ccc(Cl)s1 | -3.39 (active)
CCCCc1ccc(-c2csc(/C(C#N)=C/c3ccco3)n2)cc1 | -0.275
CN(CCC#N)C(=O)CSc1ncnc2sc(-c3ccccc3)cc12 | 8.2 (active)
Cc1ccc(-n2nnnc2-c2nc3ccccc3s2)cc1 | 6.16 (active)
Cn1c(C(=O)NCCCN2CCc3ccccc3C2)cc2c(=O)n(C)c3ccccc3c21 | 0.807
COc1ccc(-c2oc3ncnc(NCCN4CCOCC4)c3c2-c2ccc(OC)cc2)cc1 | -0.338
O=C(NC(=S)N1CCN(c2ccc([N+](=O)[O-])cc2Cl)CC1)c1ccco1 | 1.05
COc1ccc(-c2c[n+]3c4n2CCCCC4=C(c2ccccc2)C3)cc1 | 2.82
CCOc1ccc(N2C(=O)CC(Sc3nc(C)cc(C)c3C#N)C2=O)cc1 (configuration not stated) | 0.15
Cc1nn(C(C)C(=O)O)c(=O)c2c1sc1ccccc12 (configuration not stated) | -0.395
CCOC(=O)C(CCCCOc1cccc(CC)c1)C(=O)OCC | 3.18 (active)
CCOc1ccccc1N1CCN(Cc2cccc(OC)c2O)CC1 | -0.0607
COc1ccc(/C=C/C(=O)NC(=S)NN2CCCCC2c2cccnc2)cc1OC (configuration not stated) | 0.0576
O=C(c1cc(-c2ccccc2Cl)on1)N1CCN(C(=O)c2ccco2)CC1 | 0.424
CCc1nn(-c2cc(Cl)ccc2OC)c2c1C(=O)CCC2 | -0.275
N#C/C(=C\c1ccccc1)C(=O)Nc1cc(S(=O)(=O)N2CCOCC2)ccc1N1CCCC1 | -0.0157
Cc1nc(NCCc2ccc(S(N)(=O)=O)cc2)c2c3c(sc2n1)CCC3 | -0.34
CCOC(=O)CC(=O)CSc1nc2c(cc1C#N)CCCCC2 | 1.09
Cc1ccc([N+](=O)[O-])cc1NC(=S)NC(=O)c1cccs1 | 2.46

SMILES | z-score
Cc1ccc(CNC(=O)c2ccccc2NS(C)(=O)=O)cc1 | -0.309
Cc1ccc(OCCN2CCN(CC(O)Cn3c4ccccc4c4ccccc43)CC2)cc1 (configuration not stated) | 0.113
O=C(CSc1c[nH]c2ccccc12)NCc1ccc2c(c1)OCO2 | 2.27
Cc1ccc(S(=O)(=O)N2CCOCC2)c2nsnc12 | -0.358
O=C(CSCCO)Nc1cccc([N+](=O)[O-])c1 | -1.53
Fc1ccc(CNC(=S)Nc2ccc(Cl)cc2Cl)cc1 | 0.134
CCOC(=O)c1sc(NC(=S)NC(=O)c2ccco2)nc1C | 7.57 (active)
O=C(Cn1c(C(F)(F)F)nc2ccccc21)OCC(=O)c1c[nH]c2ccccc12 | -0.594
Cc1ccc(Nc2nc(N)c([N+](=O)[O-])c(NCc3ccco3)n2)cc1 | -0.288
Cc1ccc(-c2cc(-c3ccccc3[N+](=O)[O-])[nH]n2)c(O)c1 | -0.292
O=C(NNC(=O)c1sc2cccc(Cl)c2c1Cl)Nc1ccccc1 | -0.00877
CCCCN(CCCNC(=O)C1CCN(S(=O)(=O)N2CCOCC2)CC1)Cc1ccccc1 | 2.95
CCC(=O)Nc1ccc(NC(=O)c2cccc(OC)c2)nc1 | 0.209
C=CCNC(=O)c1nn2cccnc2c1Cl | -0.068
CC1CCCN(C(=O)CSCC(=O)Nc2nc(-c3cccs3)cs2)C1 (configuration not stated) | 0.503
O=C(NNS(=O)(=O)c1ccc(F)c(Cl)c1)c1cccc(S(=O)(=O)N2CCOCC2)c1 | -0.0447
O=C(Nc1ccc2oc(=O)ccc2c1)c1cc2ccccc2o1 | -1.25
COCCn1c(SCC(=O)Nc2ccc(N3CCOCC3)cc2)nc2ccccc21 | -0.228
Fc1ccc(NC(=S)NN=C2CCCCCC2)cc1 | 12 (active)
CN1CCC/C1=C/C=C1\SC(=S)NC1=O | 2.4
COc1cccc(C2c3c(oc4ccccc4c3=O)C(=O)N2CCCN(C)C)c1OC (configuration not stated) | -0.0845
COc1ccc(N(C)S(=O)(=O)c2c(C)[nH]c(=O)[nH]c2=O)cc1 | 0.02
CC(/C=N/n1c(COc2ccccc2)n[nH]c1=S)=C\c1ccccc1 | 1.93
CC(NS(=O)(=O)c1ccccc1)C(=O)Nc1ccc(S(N)(=O)=O)cc1 (configuration not stated) | 0.246
CCCN1CCC(NC(=O)Nc2ccc(OC)c(OC)c2)CC1 | 0.00828
